Bioassay records: PubChem, several laboratories
hgDAF-12 ag: activates the H. glycines DAF-12 receptor ligand-binding domain | HEK293 GAL4-hgDAF12 UAS-luciferase reporter, agonist luminescence; normalized to butyrate control | activation, % at 6.8 µM | hit rate 1.8% among 370,000 | AID 687014;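 active = activation above a cutoff set at the mean of all screened compounds plus 3 SD, cut at about 10% in these data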
DAX1 inh-1: DAX1 (NR0B1) inhibition, primary screen. HEK293T StAR-luciferase reporter, SF-1/DAX-1 repression relief. hit rate 1.1% among 370,000. inhibition, % at 6.8 µM;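 active = inhibition above the mean over all tested compounds plus 3 SD, cut at about 3.6% in these data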;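 note: higher inhibition means more luminescence from relief of DAX-1 repression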
hcDAF12 agonist: activates DAF-12 receptor from parasite H. contortus; hit rate 1.4% among 370,000; AID 652067; HEK293 hcDAF-12 lit1-tk-luc reporter, luminescence; 0% DMSO, 100% Δ7-dafachronic acid; activation, % at 6.8 µM;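 active = activation above the mean of all tested compounds plus 3 SD, cut at about 5.5% in these data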
PolyA inh: inhibitors of polyadenylation in S. cerevisiae | activity score, % at 12 µM | S. cerevisiae SKY197-pL101 polyadenylation reporter, beta-gal luminescence; efflux-impaired pdr1/pdr3 knockout yeast; score 100 = 6 SD above DMSO | hit rate 0.02% among 300,000 | AID 1875;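 active = lowest replicate activity score at least 50, where 100 means six control SD above control mean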;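 note: yeast exposed to compound for 9 h at 30 °C; higher score means more reporter readthrough which indicates perturbed polyadenylation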
ssDAF-12 act: S. stercoralis DAF-12 activation, primary screen | HEK293 ssDAF-12/GRIP1 lit1-tk-luc reporter, luminescence; % of 3 µM dafachronic acid response | activation, % at 6.8 µM | hit rate 1% among 370,000 | AID 652126;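 active = activation above the mean over all tested compounds plus 3 SD, cut at about 0.9% in these data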
DAX1 inh-2: inhibitors of human orphan nuclear receptor DAX1 (NR0B1) | inhibition, % at 6.75 µM | P51843 | AID 504766 | hit rate 0.99% among 340,000 | HEK293 Gal4-DAX1 luciferase reporter, luminescence;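 active = inhibition above the mean over all tested compounds plus 3 SD, cut at about 4.2% in these data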;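 note: inhibition shows as a rise in luminescence from relieved DAX1 repression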
Target sequence (P51843 207-470 limits assumed): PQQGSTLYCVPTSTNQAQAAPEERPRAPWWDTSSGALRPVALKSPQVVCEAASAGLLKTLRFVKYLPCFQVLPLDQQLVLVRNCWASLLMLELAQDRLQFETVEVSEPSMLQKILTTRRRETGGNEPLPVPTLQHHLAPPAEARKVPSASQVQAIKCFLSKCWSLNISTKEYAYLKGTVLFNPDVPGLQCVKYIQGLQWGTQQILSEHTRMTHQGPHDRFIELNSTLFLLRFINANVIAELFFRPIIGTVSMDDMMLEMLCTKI
DAX1 inh confirm: NR0B1 (human) inhibition, confirmation; shares compounds with DAX1 inh-1; HEK293T StAR-promoter luciferase reporter, SF-1/DAX-1 repression; inhibition, % at 6.8 µM; hit rate 87% among 2,400;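 active = inhibition above the average of every tested compound plus 3 SD, cut at about 3.8% in these data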;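 note: active compounds raise luminescence by relieving repression of the StAR reporter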
SF1 AF2mut Luc: nonselective inhibitor or artifact in SF-1 mutant DAX1 counter-screen; shares compounds with DAX1 inh-1; HEK293 StAR-luciferase, SF-1 AF2 mutant, luminescence; inhibition, % at 6.8 µM; hit rate 78% among 2,400; AID 652136;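 active = inhibition above the mean of all tested compounds plus 3 SD, cut at about 3% in these data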
Hits are given with their value; . = inactive; ? = inconclusive; / = not tested or not shown. An excerpt weighted towards active compounds, which were near 4.1% of everything screened.

SMILES | hgDAF-12 ag | DAX1 inh-1 | hcDAF12 agonist | PolyA inh | ssDAF-12 act | DAX1 inh-2 | DAX1 inh confirm | SF1 AF2mut Luc
COc1cc(NC(=O)C2C3C=CC(C3)C2C(=O)O)ccc1NC(=O)c1ccccc1 (stereo not given) | . | . | . | . | . | . | / | /
Cc1ccnc(NC(=O)CCNC(=O)c2ccccc2Cl)c1 | . | 5.0 | . | . | . | . | 8.5 | 5.6
CC1(Cc2cccc(C(F)(F)F)c2)C(=O)Nc2ccc(-c3ccc(F)c(Cl)c3)cc21 (stereo not given) | . | . | . | / | . | / | / | /
Cc1ccc(C)c(OCc2cc(C(=O)N3CCN(c4ccccc4)CC3)no2)c1 | . | 6.3 | . | . | . | . | 5.3 | 4.8
Cc1ccc(NC(=O)COc2ccc3c(c2)OCO3)c(Cl)c1 | 13.2 | 5.0 | . | / | . | . | 9.2 | 4.3
CCCS(=O)(=O)N1CCN(C(=O)COc2ccc(OC)cc2)CC1 | . | . | . | . | . | . | / | /
Cc1cccc(C)c1NC(=O)CN(C)C(=O)c1ccc2nc[nH]c2c1 | . | . | . | . | . | . | / | /
CCNC(=O)C1(C)CCCN(Cc2noc(-c3c(C)noc3C)n2)C1 (stereo not given) | . | . | . | / | . | / | / | /
CN(C(=O)CSc1nc2ccccc2o1)C1CCCCC1 | 13 | 9.0 | . | / | . | . | 7.2 | 5.9
CC(C)=CC(=O)Nc1ccc2c(c1)OCO2 | . | 6.1 | . | . | . | . | 12 | 7.7
CCOC(=O)C1=C(C(=O)OCC)C2N(Cc3ccc(C#N)cc3)c3ccccc3[C@@]23C[C@@H](C(=O)OC)N(S(=O)(=O)c2ccccc2)C3=N1 (stereo not given in full) | . | . | . | / | . | / | / | /
Cc1ccc(NC(=O)[C@H]2CC(=O)O[C@@H]2c2ccccc2)cc1C | . | . | . | / | . | / | / | /
COC(=O)CSc1nc(-c2cccs2)ccc1C#N | 12 | 5.9 | 6.5 | . | 1.8 | . | 9.9 | 8.2
CCN1C(=O)/C(=C/C=C2/SCCN2C)SC1=S | . | 4.7 | 5.8 | . | . | . | 11 | 5.6
Cc1ccc(-c2cc3nc(-c4ccccc4)cc(N)n3n2)cc1 | . | . | . | . | . | . | / | /
O=C(NCC1(N2CCCCC2)CCCCC1)c1cccc(NS(=O)(=O)c2ccccc2)c1 | . | 6.9 | . | . | . | . | 8.3 | 4.1
CCc1ccc(CNC(=O)Cc2ccc(NC(=O)C3=C(C)OCCS3)cc2)cc1 | . | 15 | . | . | . | . | 21 | .
COC(=O)c1sccc1NC(=O)Nc1ccc(C)cc1 | 13 | 8.5 | 5.9 | / | 1.4 | . | 4.6 | .
CO[C@@H]1CN(C)C(=O)c2ccc(NC(=O)c3ccccc3F)cc2OC[C@@H](C)N(CC2CCOCC2)C[C@@H]1C | . | . | . | / | . | / | / | /
Nc1ccc(C(=O)Nc2nccs2)cc1 | . | 4.8 | . | . | . | . | 5.1 | 4.7
Cc1cccc(NC(=O)/C=C/c2ccc(Cl)cc2)n1 | 12 | 4.6 | . | . | . | . | 8.7 | 5.0
CC1CCc2sc(C(=O)NC(C)C3CCCO3)cc2C1 (stereo not given) | . | 5.3 | . | . | . | . | 4.3 | .
Nc1c(C(=O)Nc2ccc3c(c2)OCCO3)nnn1Cc1cccc(Cl)c1 | . | 5.2 | . | . | . | . | 11 | 4.3
CC(C)c1ccc(OCCCN2CCC(C(O)(c3ccccc3)c3ccccc3)CC2)cc1 | . | . | . | / | . | / | / | /
COC(=O)C1=Cc2cc(OC)cc([N+](=O)[O-])c2OC1N1CCOCC1 (stereo not given) | . | . | . | ? | . | . | / | /
SMILES | hgDAF-12 ag | DAX1 inh-1 | hcDAF12 agonist | PolyA inh | ssDAF-12 act | DAX1 inh-2 | DAX1 inh confirm | SF1 AF2mut Luc
CCc1noc(C)c1C(=O)N1CCN(CC(=O)OC)CC1 | . | . | . | / | . | / | / | /
CC(C)(C)c1nnc(NC(=O)COc2ccc3c(c2)OCO3)s1 | . | 7.9 | . | . | . | . | 9.1 | 7.2
C=CCN1[C@H](CC(C)C)COc2cc(F)ccc2S1(=O)=O | . | . | . | / | . | / | / | /
C=CCn1c(C)cc(C(=O)COc2ncnc3sccc23)c1C | 11 | 5.2 | 6.3 | . | . | . | 14 | 6.5
O=S(=O)(c1cccs1)N1CN(CC2CCCO2)c2nc3ccccc3nc21 (stereo not given) | . | . | . | . | . | . | / | /
Cn1cccc1/C=N/NC(=O)c1cccs1 | 11 | 5.5 | . | . | . | . | 5.7 | 3.7
S=C(Nc1nc2c(s1)CCCC2)NC1CC1 | . | 5.3 | . | . | . | . | 6.4 | 4.3
Cc1ccnc(NC(=O)c2ccc(S(=O)(=O)N3CCC(C)CC3)cc2)c1 | 11 | 11 | . | . | . | . | 13 | 7.6
O=C(N/N=C/c1cccc2ccccc12)c1cccc(F)c1 | . | 5.1 | . | . | . | . | . | .
CC(C)CN1CCC(CN2C(=S)NC[C@@H]2Cc2ccccc2)CC1 | . | . | . | / | . | / | / | /
Cc1ccccc1Cn1cc(COC(=O)NCC(C)C)nn1 | . | . | . | / | . | / | / | /
CCC(=O)N1CCC1(C)C(=O)Nc1ccc(C)c(C)c1 (stereo not given) | . | . | . | / | . | / | / | /
OCCOCCNc1ncnc2c1cnn2-c1ccccc1 | . | . | . | . | . | . | / | /
CN1C2=N[C@@H](c3ccc4c(c3)OCO4)CC(=O)N2/C(=C\c2ccccc2)[C@@H]1c1ccccc1 | . | / | . | / | . | / | / | /
O=C(Nc1ccc2nc3n(c(=O)c2c1)CCCCC3)c1ccccn1 | 13 | 4.8 | . | . | . | . | 9.1 | 4.7
CCc1cccc2c(C(=O)CN3C(=O)N(C)C4(CCCCC4)C3=O)c[nH]c12 | . | 7.9 | . | / | . | . | 11 | .
Cc1ccccc1S(=O)(=O)/N=C(/Nc1nc2ccccc2s1)c1ccccc1 | 11.2 | 5.5 | . | / | . | . | 3.8 | 4.1
Cc1ccc(C)c(OCc2cc(C(=O)N3C[C@@H](C)O[C@@H](C)C3)no2)c1 | . | 4.6 | . | . | . | . | 4.8 | 4.2
CC(=O)N1CCN(C(=O)c2oc3ccccc3c2C)CC1 | . | 5.3 | . | . | . | . | . | 3.7
CCC(=O)Nc1cccc(NC(=S)NC(=O)c2ccc(Cl)cc2Cl)c1 | . | . | . | . | . | . | / | /
COC(=O)C1=C(C)N(Cc2ccc(Cl)cc2)C(=S)NC1c1ccc(Cl)cc1 (stereo not given) | . | . | . | / | . | / | / | /
COc1ccc(-c2ccc(NC(=O)c3ccc(Br)o3)cc2)nn1 | . | 5.2 | . | . | . | . | 5.6 | 4.2
Nc1c(C(=O)Nc2ccc3c(c2)OCCO3)nnn1Cc1ccccc1Cl | . | 7.0 | . | . | . | . | 9.1 | 5.5
